# From PubChem BioAssay AID1671202 (University of Kansas High Throughput Screening Laboratory, 2021)
# Values joined by “and” are separate entries in the source; they are usually repeats but may differ in a detail not shown here. Equal values may be shown once. The campaign covered roughly 190,000 compounds. About 6,900 (3.6%) were called active. Cut-off read from the data, not from the text of the source: active = inhibition above about 50%; inactive = the rest. Shown is part of a subset that was picked to be rich in actives. Some compounds were tested as several samples or in several runs, with calls that do not always agree.
# Target: Huntingtin (Homo sapiens) (UniProt P42858)
# Assay: mutant huntingtin-calmodulin interaction inhibitors – biochemical, AlphaScreen, primary screen (AID 1671202);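 note: 0% = both proteins with DMSO and 100% = one protein alone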
# Conditions: AlphaScreen His-mHTT/GST-CaM binding, luminescence; at 15 µM, stronger effect = higher value
# Huntingtin (Homo sapiens), sequence (P42858 whole entry, looked up, stated change not applied): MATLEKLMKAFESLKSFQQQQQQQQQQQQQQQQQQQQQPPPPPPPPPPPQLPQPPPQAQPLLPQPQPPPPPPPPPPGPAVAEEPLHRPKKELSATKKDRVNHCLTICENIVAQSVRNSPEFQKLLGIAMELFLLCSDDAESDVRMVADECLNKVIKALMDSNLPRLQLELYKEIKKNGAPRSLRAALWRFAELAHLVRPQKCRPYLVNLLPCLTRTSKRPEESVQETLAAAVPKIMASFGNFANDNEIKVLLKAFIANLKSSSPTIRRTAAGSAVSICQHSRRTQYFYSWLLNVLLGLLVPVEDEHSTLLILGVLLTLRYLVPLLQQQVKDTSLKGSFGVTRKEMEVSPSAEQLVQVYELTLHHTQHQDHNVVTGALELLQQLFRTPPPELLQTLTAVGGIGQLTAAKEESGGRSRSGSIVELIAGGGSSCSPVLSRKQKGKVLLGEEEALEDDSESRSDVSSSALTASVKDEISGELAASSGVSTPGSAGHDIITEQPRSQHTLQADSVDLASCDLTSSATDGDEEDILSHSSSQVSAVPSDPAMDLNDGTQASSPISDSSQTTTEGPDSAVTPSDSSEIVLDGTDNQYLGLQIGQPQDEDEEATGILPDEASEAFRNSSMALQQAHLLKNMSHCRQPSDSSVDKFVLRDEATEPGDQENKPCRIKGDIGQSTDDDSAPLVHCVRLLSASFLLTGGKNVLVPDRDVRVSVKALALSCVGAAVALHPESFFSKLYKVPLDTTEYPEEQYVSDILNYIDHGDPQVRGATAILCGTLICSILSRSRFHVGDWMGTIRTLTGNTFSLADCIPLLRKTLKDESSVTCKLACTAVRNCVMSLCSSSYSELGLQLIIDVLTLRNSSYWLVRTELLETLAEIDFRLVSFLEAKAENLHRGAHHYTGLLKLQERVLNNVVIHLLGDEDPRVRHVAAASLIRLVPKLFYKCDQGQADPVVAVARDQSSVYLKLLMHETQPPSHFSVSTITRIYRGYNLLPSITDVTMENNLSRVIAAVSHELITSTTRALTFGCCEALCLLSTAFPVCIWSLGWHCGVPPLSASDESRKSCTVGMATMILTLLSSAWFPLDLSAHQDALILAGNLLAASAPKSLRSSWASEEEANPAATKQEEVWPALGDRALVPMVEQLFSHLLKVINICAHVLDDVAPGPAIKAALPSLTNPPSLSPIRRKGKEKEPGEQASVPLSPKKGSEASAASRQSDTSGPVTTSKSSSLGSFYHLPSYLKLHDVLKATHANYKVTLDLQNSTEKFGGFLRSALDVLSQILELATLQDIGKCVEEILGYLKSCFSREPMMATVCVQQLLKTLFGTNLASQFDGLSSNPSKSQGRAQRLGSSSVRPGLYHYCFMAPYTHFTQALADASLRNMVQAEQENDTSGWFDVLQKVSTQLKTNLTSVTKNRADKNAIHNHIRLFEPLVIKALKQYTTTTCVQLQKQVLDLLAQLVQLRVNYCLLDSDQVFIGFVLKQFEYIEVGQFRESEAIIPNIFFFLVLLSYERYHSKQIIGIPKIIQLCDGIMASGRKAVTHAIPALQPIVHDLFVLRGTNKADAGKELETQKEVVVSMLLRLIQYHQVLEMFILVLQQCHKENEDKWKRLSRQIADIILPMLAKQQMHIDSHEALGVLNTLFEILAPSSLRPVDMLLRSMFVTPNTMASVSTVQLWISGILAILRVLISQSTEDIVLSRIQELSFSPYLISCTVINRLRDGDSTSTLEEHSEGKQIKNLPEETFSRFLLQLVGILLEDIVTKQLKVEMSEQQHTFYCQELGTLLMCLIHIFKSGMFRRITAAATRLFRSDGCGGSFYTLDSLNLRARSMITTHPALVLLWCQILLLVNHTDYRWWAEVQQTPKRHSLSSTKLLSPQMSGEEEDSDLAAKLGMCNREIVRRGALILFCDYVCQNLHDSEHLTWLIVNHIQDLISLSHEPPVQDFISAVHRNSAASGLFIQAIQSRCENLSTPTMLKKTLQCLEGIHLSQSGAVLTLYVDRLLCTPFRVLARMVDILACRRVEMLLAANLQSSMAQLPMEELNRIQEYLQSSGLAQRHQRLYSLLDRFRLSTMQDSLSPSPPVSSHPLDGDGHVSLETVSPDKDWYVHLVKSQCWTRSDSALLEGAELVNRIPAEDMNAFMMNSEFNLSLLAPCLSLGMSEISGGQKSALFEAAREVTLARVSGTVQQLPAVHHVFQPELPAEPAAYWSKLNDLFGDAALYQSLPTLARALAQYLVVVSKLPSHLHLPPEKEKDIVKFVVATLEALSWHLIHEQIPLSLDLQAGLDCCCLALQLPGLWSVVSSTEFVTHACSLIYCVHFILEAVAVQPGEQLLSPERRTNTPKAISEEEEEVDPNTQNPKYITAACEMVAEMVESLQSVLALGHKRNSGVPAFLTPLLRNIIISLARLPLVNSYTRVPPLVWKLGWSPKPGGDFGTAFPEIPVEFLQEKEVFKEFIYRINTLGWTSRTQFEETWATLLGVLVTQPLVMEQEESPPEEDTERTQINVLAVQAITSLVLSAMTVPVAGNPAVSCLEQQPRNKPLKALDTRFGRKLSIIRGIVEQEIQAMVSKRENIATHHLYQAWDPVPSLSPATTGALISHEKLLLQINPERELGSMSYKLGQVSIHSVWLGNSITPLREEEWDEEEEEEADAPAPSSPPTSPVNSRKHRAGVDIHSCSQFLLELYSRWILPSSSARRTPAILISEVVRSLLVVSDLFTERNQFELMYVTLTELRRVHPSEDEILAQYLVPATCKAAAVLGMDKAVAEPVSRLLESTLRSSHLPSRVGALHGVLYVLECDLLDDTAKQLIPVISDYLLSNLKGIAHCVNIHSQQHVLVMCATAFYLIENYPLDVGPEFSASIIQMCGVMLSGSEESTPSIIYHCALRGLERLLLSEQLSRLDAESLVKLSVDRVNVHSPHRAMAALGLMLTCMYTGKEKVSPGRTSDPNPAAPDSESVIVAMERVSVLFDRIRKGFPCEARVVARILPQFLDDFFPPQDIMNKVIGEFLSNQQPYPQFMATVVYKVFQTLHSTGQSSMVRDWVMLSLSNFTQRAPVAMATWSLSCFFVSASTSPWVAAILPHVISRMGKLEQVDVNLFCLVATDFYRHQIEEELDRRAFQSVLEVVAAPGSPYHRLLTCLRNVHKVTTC
row,Structure (SMILES),inhibition
1,Cc1ccc(N2CC(C(=O)N(C)C(C)C)CC2=O)cc1 (centres undefined),-4.2% (inactive)
2,O=c1[nH]c(/C=C/c2cccc(Br)c2)nc2ccccc12,-5.1% (inactive)
3,COc1ccc(C2C(C#N)=C(N)N(c3ccccc3[N+](=O)[O-])C3=C2C(=O)CCC3)cc1 (centres undefined),21% (inactive)
4,Cc1ccc(SCC(=O)N2CCN(C)CC2)cc1,0.5% (inactive)
5,Cc1ccc2oc(C3Nc4ccccc4NC4=C3C(=O)CC(c3cccs3)C4)cc(=O)c2c1 (centres undefined),4.8% (inactive) and 92% (active)
6,O=C(CSC1=Nc2ccccc2C2=NC(Cc3ccccc3)C(=O)N12)c1ccc(O)c(O)c1 (centres undefined),57% (active)
7,C=CCSC1=C(C#N)C(c2ccco2)C(C(=O)Nc2ccccc2OC)=C(C)N1 (centres undefined),8% (inactive)
8,COc1ccccc1CC(=O)N1CCc2c(nc3cc(-c4ccccc4Cl)[nH]n3c2=O)C1,53% (active)
9,O=C(CCS(=O)(=O)c1ccc(Br)s1)Nc1ccc(F)cc1,-1% (inactive)
10,CSc1ccc(Oc2cccc3c2S(=O)(=O)N([C@H](C)c2ccccc2)C[C@@H](COCc2ccccc2)O3)cc1C,-4.7% (inactive)
11,CCOc1ccccc1Oc1c(C)oc2c(CN(CC)CC)c(O)ccc2c1=O,3.7% (inactive)
12,Cc1nc2c(c(NCC3CCCO3)n1)CCC2 (centres undefined),-7.6% (inactive)
13,Cc1ccn2c(-c3csc(Nc4ccc(N)cc4)n3)c(C)nc2c1,64.7% (active)
14,COc1cc2c(cc1OC)C(COc1cc(C)cc(C)c1)N(C(=O)CC1CCCCC1)CC2 (centres undefined),32% (inactive)
15,Cc1ccccc1NS(=O)(=O)c1cc(Br)cc2c1N(C(=O)C1CC1)CC2,2% (inactive)
16,CC(=O)N1CCc2[nH]c3ccc(C(=O)NC4CCCCC4)cc3c2C1,9.6% (inactive)
17,CN1CCC(CCNC(=O)c2ccc3[nH]c4c(c3c2)CN(C(=O)C2CCC2)CC4)CC1,4.82% (inactive)
18,O=C(Nc1cccc(Cl)c1)C1CCCN(c2nccnc2Oc2ccccc2)C1 (centres undefined),-9.65% (inactive)
19,O=C(NCc1ccccn1)C1CC(=O)N(CCc2c[nH]c3ccc(F)cc23)C1 (centres undefined),46.9% (inactive)
20,COc1ccccc1C(=O)N1CCc2c(nc3cc(-c4ccccc4Cl)[nH]n3c2=O)C1,63.9% (active)
21,O=C(c1ccc(C(F)(F)F)cc1)N1CCC(=O)N([C@H](COCc2ccccc2)Cc2ccccc2)CC1,99.4% (active)
22,Cc1nc(NC(=O)c2ccoc2C)sc1C,10% (inactive)
23,COc1ccc(N2CCN(CC(O)COc3ccc(C(C)=O)cc3)CC2)cc1 (centres undefined),3.7% (inactive)
24,CC(=O)Nc1c(C)ccc(S(=O)(=O)N2CCCCC2)c1C,2.7% (inactive)

row,Structure (SMILES),inhibition
1,COc1cc(C(=O)N2CCC(Cc3ccccc3)CC2)c([N+](=O)[O-])cc1OC,54.1% (active)
2,COc1cccc2sc(N(C)CC(=O)Nc3nc(C)cs3)nc12,-3% (inactive)
3,O=C(C1CCCN(Cc2c[nH]c3ccccc23)C1)N1CCCCCC1 (centres undefined),11.1% (inactive)
4,CCOc1ccc(C2CC(c3ccccc3Cl)n3nc(N)nc3N2)cc1 (centres undefined),36.1% (inactive)
5,O=C(Nc1ccc([N+](=O)[O-])cc1Br)c1cncc(Br)c1,-1% (inactive)
6,COc1ccc(C2CC(C(F)(F)F)n3ncc(C(=O)Nc4ccc(C)c(C)c4)c3N2)cc1OC (centres undefined),53% (active)
7,COc1ccc(C2=NC3(CCN(CC(=O)NCc4ccc(C)cc4)CC3)NC2=O)cc1,18.4% (inactive)
8,O=S(=O)(NCCN1CCOCC1)c1ccc(I)cc1,-0.7% (inactive)
9,N#Cc1c(-c2ccco2)cc(C2CC2)nc1SCc1ccccc1,-5% (inactive)
10,CCN(CC)CCC(c1cc(OC)c(OC)c(OC)c1)c1c(OC)cc(OC)c2c(-c3ccccc3)cc(=O)oc12 (centres undefined),-4.8% (inactive)
11,OC(COc1ccccc1Br)CN1CCN(Cc2ccccc2)CC1 (centres undefined),-4% (inactive)
12,O=c1cc(-c2ccccc2)sc2ccc(Cl)cc12,7% (inactive)
13,CCOc1ccc(-n2nc(C(=O)Nc3ccc(F)cc3)c3ccccc3c2=O)cc1,-5% (inactive)
14,O=C(CCc1ccccc1)N1N=C(c2cccc([N+](=O)[O-])c2)CC1(O)C(F)(F)F (centres undefined),26% (inactive)
15,COc1ccccc1N1CCN(C(=O)Cc2csc(Nc3nc(C)cc(C)n3)n2)CC1,65% (active)
16,COc1cccc(CC(=O)Nc2cccn3c(C)nnc23)c1,-2.3% (inactive)
17,c1ccc(-c2nnc(N3CCOCC3)c3ccccc23)cc1,-4.1% (inactive)
18,Cn1cccc1C(=O)N1CC2CC1CC2NS(=O)(=O)c1cccs1 (centres undefined),14.1% (inactive)
19,CCOc1cc(/C=C2\NC(=O)NC2=O)cc(Cl)c1OC(C)C,14% (inactive)
20,N#C/C(=C\c1cccs1)c1nc(-c2ccc3c(c2)OCO3)cs1,-4.4% (inactive)
21,CCOc1ccc(NC(=O)C2CCC(N3C(=O)c4ccccc4C3=O)CC2)cc1 (centres undefined),2.4% (inactive)
22,CCCc1ccc(OCC(O)CN2CCN(C(=O)OCC)CC2)cc1 (centres undefined),24.7% (inactive)
23,CCOc1ccccc1C1CC(c2ccccc2)Nc2nc(N)nn21 (centres undefined),18.6% (inactive)
24,COc1ccc(-c2c(-c3ccc(OC)cc3O)nc(C)nc2C(F)(F)F)cc1,-2.9% (inactive)

row,Structure (SMILES),inhibition
1,CC(C)n1c(C2CCN(S(=O)(=O)Cc3ccc(F)cc3Cl)C2)nc2ccncc21 (centres undefined),9.49% (inactive)
2,O=C(Cc1csc(NC(=O)C2CCCC2)n1)Nc1ccc2c(c1)Cc1ccccc1-2,-7.6% (inactive)
3,COc1ccc(C2CC(=O)C3=C(C2)Nc2ncnn2C3c2cccc(OC)c2OC)cc1 (centres undefined),10.8% (inactive)
4,COc1ccc(-c2ccc(CN3C(C(C)C)C(=O)N(Cc4cn(CC5CCCCC5)nn4)CCS3(=O)=O)cc2)cn1 (centres undefined),29.4% (inactive)
5,O=C1/C(=C/c2cccs2)CC2CC1C/C(=C\c1cccs1)C2=O,31% (inactive)
6,COc1ccc(C)cc1NC(=O)N1CCC2(CC1)Nc1cc(F)ccc1-n1cccc12,54% (active)
7,C=CCn1c(-c2ccccc2)csc1=Nc1ccc(O)cc1,69% (active)
8,Cc1ccc(C2CC(c3cccc(F)c3)=NN2C(=O)CN2CCOCC2)cc1 (centres undefined),67.8% (active)
9,Cc1c(N=C2C=C(C(C)C)C(=O)C(C(C)C)=C2)c(=O)n(-c2ccccc2)n1C,8% (inactive)
10,CSc1ccc(C2C=C(c3cccs3)Nc3nnnn32)cc1 (centres undefined),2% (inactive)
11,Cc1cc(O)c2c(=O)c(-c3csc(C)n3)c(C(F)(F)F)oc2c1,1% (inactive)
12,Cc1nc(NC(=O)Cc2csc(NC(=O)c3ncccn3)n2)sc1C,98% (active)
13,COc1cc(/C=C(\C#N)c2nc3ccc(C)cc3[nH]2)c(Br)cc1O,47.5% (inactive) and 79% (active)
14,Cc1ccccc1CNC(=O)CCC1CCCN(C(=O)Nc2ccccc2F)C1 (centres undefined),-0.96% (inactive)
15,Cc1ccc(NC(=O)O[C@H]2CCC23CCCCC3)cc1,-86.9% (inactive)
16,CN1CCCc2cc(C(CNC(=O)C(=O)NC3CCCCC3)N(C)C)ccc21 (centres undefined),5.1% (inactive)
17,O=C(NCc1ccc(F)cc1)c1cccc(N2CCNC(c3ccccc3)C2)n1 (centres undefined),44.2% (inactive)
18,Cc1ccc(C(=O)Nc2cc(-c3ccccn3)no2)cc1,1.2% (inactive)
19,CCC(=O)N1CCN(c2nc3c(s2)CC(C(=O)Nc2cc(C)ccc2C)CC3)CC1 (centres undefined),18.3% (inactive)
20,O=[N+]([O-])c1ccc(CN2CC(N3CC=CC3)CS2(=O)=O)cc1 (centres undefined),-3% (inactive)
21,CCOc1cc(/C=C2\C(=O)NC(=O)N(c3ccc(F)cc3)C2=O)ccc1O,5% (inactive)
22,N=C1S/C(=C\c2cccs2)C(=O)N1c1ccc2c(c1)OCO2,2% (inactive)
23,O=C1CSC(c2cccc([N+](=O)[O-])c2)N1c1cc(Cl)ccc1O (centres undefined),8% (inactive)
24,CCCCN(CC)C(=O)c1c[nH]c2ccc(S(=O)(=O)Nc3ccccc3F)cc2c1=O,14% (inactive)

row,Structure (SMILES),inhibition
1,CCC(NC(=O)c1ncn[nH]1)c1ccccc1 (centres undefined),89.5% (active)
2,Cc1cc(-c2nnc(NC(=O)C3CC(=O)N(c4ccc(C)c(C)c4)C3)o2)n(C)n1 (centres undefined),90.2% (active)
3,CC(C)NC(=O)N1CCCC(c2cccc(C(=O)N3CCN(c4ccccc4)CC3)c2)C1 (centres undefined),51.8% (active)
4,O=C(c1cccc(-n2cnnn2)c1)N1CCN(c2ccc(-c3cccs3)nn2)CC1,2.8% (inactive)
5,NS(=O)(=O)c1ccc(Nc2nc(-c3ccccc3)cs2)cc1,21% (inactive)
6,Cc1cc(S(=O)(=O)NCC2(O)CCOCC2)c(Cl)cc1Cl,-11.3% (inactive)
7,N#C/C(=C\c1ccc(F)cc1)c1nc(-c2ccc([N+](=O)[O-])cc2)cs1,1.8% (inactive)
8,O=[N+]([O-])c1ccccc1/C=C/CN1CCC(O)CC1,-1.3% (inactive)
9,O=C(Nc1ccc2c(c1)OCCO2)C1CCc2sc(C(=O)N3CCCC3)cc2C1 (centres undefined),12.3% (inactive)
10,COc1ccc(N2C(=O)CSC2c2c(F)cccc2Cl)c(OC)c1 (centres undefined),1% (inactive)
11,Cc1cc(C2CCCN2C(=O)c2ccn(C)n2)no1 (centres undefined),-4.24% (inactive)
12,N#Cc1ccc(C(=O)N2CCCC2c2nc(-c3cccc(C(F)(F)F)c3)no2)cc1 (centres undefined),2.8% (inactive)
13,O=C1NC(=O)/C(=C/c2ccc(-c3ccc([N+](=O)[O-])cc3)o2)S1,3% (inactive)
14,CCC(=O)Oc1ccc2c(C)c(-c3ccccc3)c(=O)oc2c1,-4.1% (inactive)
15,Cc1cc([N+](=O)[O-])nn1CCCC(=O)Nc1cc(Cl)ccc1O,2% (inactive)
16,COc1ccccc1OCC(=O)Nc1c2c(nn1-c1ccc(F)cc1)CS(=O)(=O)C2,-5.8% (inactive)
17,Cn1nc(-c2nc(Cc3ccccc3)no2)c2c1CCN(C(=O)c1ccccc1Cl)C2,6.74% (inactive)
18,O=C(CNc1ccccc1-c1nc2ccccc2[nH]c1=O)NC1CCCCCCC1,-7% (inactive)
19,CCN1CCC2(CC1)N=C(c1ccccc1O)CC(c1ccc(C)cc1)N2 (centres undefined),51.5% (active)
20,CCc1ccc(/C=C2\C(=O)Nc3ccc(F)cc32)cc1,66% (active)
21,CCC(NC(C)=O)c1cccc(Br)c1 (centres undefined),-3.8% (inactive)
22,COc1ccc2nc(SCC(=O)NCc3cccs3)[nH]c2c1,-2% (inactive)
